Reference: PubChem BioAssay (EPA / NIEHS)
Calls of active or inactive are those of the source. Rule for the calls: active = hit-call score of the fitted dose curve at least 0.9, where 1 is the maximum; inactive = score below 0.9.

What follows are molecules tested against Signal transducer and activator of transcription 3 (Homo sapiens) (UniProt P40763) (assay: ATG_STAT3_CIS: Attagene CIS-FACTORIAL HepG2 Assay for human Signal Transducer and Activator of Transcription 3 (STAT3) (AID 2282963)). Details: HepG2, Attagene cis-factorial STAT3 reporter transcription; actives raise or lower the signal.
Sequence of Signal transducer and activator of transcription 3 (Homo sapiens) (P40763 whole entry, looked up): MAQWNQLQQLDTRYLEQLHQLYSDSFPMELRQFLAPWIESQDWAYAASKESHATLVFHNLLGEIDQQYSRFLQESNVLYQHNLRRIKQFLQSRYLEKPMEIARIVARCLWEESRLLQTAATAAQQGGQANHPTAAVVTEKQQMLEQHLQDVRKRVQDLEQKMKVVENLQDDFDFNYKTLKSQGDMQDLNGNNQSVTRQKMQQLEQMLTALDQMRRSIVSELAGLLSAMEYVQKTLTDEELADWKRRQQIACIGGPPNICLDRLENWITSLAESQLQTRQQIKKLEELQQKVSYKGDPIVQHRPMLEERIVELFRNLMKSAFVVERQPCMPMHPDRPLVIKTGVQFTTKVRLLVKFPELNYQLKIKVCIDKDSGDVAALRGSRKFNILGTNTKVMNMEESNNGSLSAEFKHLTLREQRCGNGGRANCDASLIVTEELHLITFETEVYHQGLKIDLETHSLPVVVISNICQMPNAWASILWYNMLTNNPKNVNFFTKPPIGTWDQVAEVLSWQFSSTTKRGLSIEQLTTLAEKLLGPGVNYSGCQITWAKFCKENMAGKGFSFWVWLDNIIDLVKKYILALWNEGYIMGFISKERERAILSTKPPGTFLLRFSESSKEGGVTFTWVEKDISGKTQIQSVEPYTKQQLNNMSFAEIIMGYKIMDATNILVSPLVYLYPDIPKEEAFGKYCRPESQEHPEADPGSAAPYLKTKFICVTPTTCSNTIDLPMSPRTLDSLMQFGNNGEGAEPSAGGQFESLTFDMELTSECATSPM
Experimental: ATG_CIS is a cell-based, multiplexed-readout assay that uses HepG2, a human liver cell line, with measurements taken at 24 hours after chemical dosing in a 24-well plate.ATG_STAT3_CIS is one of 52 assay component(s) measured or calculated from the ATG_CIS assay. It is designed to make measurements of mRNA induction, a form of inducible reporter, as detected with fluorescence intensity signals by Reverse transcription polymerase chain reaction (RT-PCR) and Capillary electrophoresis technology.Data from the assay component ATG_STAT3_CIS was analyzed into 1 assay endpoint. This assay endpoint, ATG_STAT3_CIS, was analyzed with bidirectional fitting relative to DMSO as the negative control and baseline of activity. Using a type of inducible reporter, measures of mRNA for gain or loss-of-signal activity can be used to understand the reporter gene at the transcription factor-level as they relate to the gene STAT3. Furthermore, this assay endpoint can be referred to as a primary readout, because this assay has produced multiple assay endpoints where this one serves a reporter gene function. To generalize the intended target to other relatable targets, this assay endpoint is annotated to the dna binding intended target family, where the subfamily is stat protein.
Human liver HepG2 cells are transiently transfected with multiple reporter transcription units (MRTUs) in 6-well plates using FuGene 6 reagent (Roche; 3 ml FuGene/1 mg DNA). The MRTU constructs are regulated by a cis-regulating element (promoter). […] A major difference between the CIS and TRANS system is that in CIS activities of endogenous TFs are measured, whereas the TRANS assay evaluates changes in activities of exogenous, chimeric NR-Gal4 proteins. […] At the end of 24 hour incubation, total RNA was isolated using TriZol reagent (Invitrogen). The isolated RNA is then reverse-transcribed using oligo(dT) primer and Mo-MLV reverse transcriptase (Invitrogen) with DNAse I (Ambion) treatment for 30 min. The one-tenth of the produced cDNA was amplified by PCR using Taq DNA polymerase (Invitrogen) and two reporter sequence-specific primers. The PCR products were fluorescently labeled by primer extension with 6-arboxyfluorescein (6-FAM) 5'-labeled reporter sequence-specific primer (2 min at 95 C, 20 s at 68 C and 10 min at 72 C) and these products were digested with 5U of HpaI (New England Biolabs) for 2h at 37 C. The fragments were purified using Qiaquick PCR columns (Qiagen), analyzed on an ABI 3130xL genetic analyzer (Applied Biosystems) with peak positions identified by using a set of X-rhodamine (ROX)-labeled MapMarker1000 molecular weight standards (BioVentures). The raw capillary electrophoresis data was processed using Attagraph software (Attagene).
With C=CC(=O)OCCOC(=O)C=C the outcome was “inactive”.
Cc1cnc(NC(=O)C2=C(O)c3ccccc3S(=O)(=O)N2C)s1 was tested, and the outcome was “inactive”.
For CC(=O)OCC(=O)[C@@]12N=C(C)O[C@@H]1C[C@H]1[C@@H]3CCC4=CC(=O)C=C[C@]4(C)[C@H]3[C@@H](O)C[C@@]12C, the outcome was “inactive”.
In the case of OCCCS, the outcome is reported as “inactive”.
For CCCCCCCCC(=O)OCC, the outcome was “inactive”.
In the case of C=C1[C@H]2CC[C@@H]3[C@H]2C(C)(C)CCC[C@]13C, the outcome is reported as “inactive”.
With COc1cc(NC(=O)CC(C)=O)c(OC)cc1Cl the outcome was “inactive”.
In the case of C=CC(=O)OCC(Br)CBr (stereo not given), the AC50 is reported as 121 µM (active).
With CCOCC(=O)O the outcome was “inactive”.
For CC(C)C1=CC2=CC[C@@H]3[C@](C)(CCC[C@@]3(C)C(=O)O)[C@H]2CC1, the outcome was “inactive”.
With CC1OC1C1CCC2(C)OC2C1 (stereo not given) the outcome was “inactive”.
With O=C(O)C(c1ccc(Cl)cc1)c1ccc(Cl)cc1 the outcome was “inactive”.
For CCCCCCCCCCOS(=O)(=O)O, the outcome was “inactive”.
For CC(C)(C)c1ccc(OC(=O)c2ccccc2O)cc1, the outcome was “inactive”.
CC(C)(C)c1ccc(-c2ccc(C(C)(C)C)cc2)cc1 was tested, and the outcome was “inactive”.
For CCO[Si](CCCN=C=O)(OCC)OCC, the outcome was “inactive”.
In the case of NC(CO)(CO)CO, the outcome is reported as “inactive”.
With C1=CCCC1 the outcome was “inactive”.
In the case of O=C(Nc1ccccc1SSc1ccccc1NC(=O)c1ccccc1)c1ccccc1, the outcome is reported as “inactive”.
In the case of C=C(C)CCO, the outcome is reported as “inactive”.
With CC(=O)Oc1ccc(C)cc1 the outcome was “inactive”.
For O=C(O)CCCC[C@@H]1SC[C@@H]2NC(=O)N[C@@H]21, the outcome was “inactive”.
In the case of NNC(=O)c1cccc(C(=O)NN)c1, the outcome is reported as “inactive”.
With O=c1cc[nH]c(=S)[nH]1 the outcome was “inactive”.
Cc1cc(C)c(C)cc1C was tested, and the outcome was “inactive”.
For CCCCCCCC/C=C\CCCCCCCC(=O)O, the outcome was “inactive”.
With OC1CCCC1 the outcome was “inactive”.
With CN(C)c1ccc(C(=N)c2ccc(N(C)C)cc2)cc1 the outcome was “inactive”.
In the case of C=CC=CC=CCCCCC, the outcome is reported as “inactive”.
In the case of COC(=O)c1c(C)cc(O)c(C)c1O, the outcome is reported as “inactive”.
N=c1ccn2c(n1)O[C@H]1[C@H](O)[C@@H](CO)O[C@H]12 was tested, and the outcome was “inactive”.
COc1ccc2nc(N)sc2c1 was tested, and the outcome was “inactive”.
In the case of CCc1ccc2c(c1)C(=O)c1ccccc1C2=O, the outcome is reported as “inactive”.
With CCCCCCCCCCCCCCCCCC#N the outcome was “inactive”.
O=C(OCC1CCC2OC2C1)C1CCC2OC2C1 (stereo not given) was tested, and the outcome was “inactive”.
CCC(CC)C(=O)O was tested, and the outcome was “inactive”.
For Nc1ccc(Cl)cc1Cl, the outcome was “inactive”.
With Cc1ccc(C(C)(C)C)cc1 the outcome was “inactive”.
In the case of Nc1ccc(Oc2ccc(N)c(N)c2)cc1, the outcome is reported as “inactive”.
In the case of OC1OCCOC1O (stereo not given), the outcome is reported as “inactive”.
